In general, inhibition refers to the change of the read-out against control, counted positive when it falls.

Casein kinase I isoform alpha (Homo sapiens), sequence (P48729 2-337 limits assumed): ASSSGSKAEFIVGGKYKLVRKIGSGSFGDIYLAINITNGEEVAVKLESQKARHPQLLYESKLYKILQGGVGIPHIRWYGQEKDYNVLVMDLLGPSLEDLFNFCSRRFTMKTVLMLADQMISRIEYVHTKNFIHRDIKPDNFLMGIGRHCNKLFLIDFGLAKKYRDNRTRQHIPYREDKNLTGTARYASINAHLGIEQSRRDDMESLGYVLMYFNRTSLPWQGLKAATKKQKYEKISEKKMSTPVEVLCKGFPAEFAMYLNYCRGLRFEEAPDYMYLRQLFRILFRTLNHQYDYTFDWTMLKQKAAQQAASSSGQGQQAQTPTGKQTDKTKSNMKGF

The first experiment concerns the target Casein kinase I isoform alpha (Homo sapiens) (UniProt P48729). The settings on record: at 0.1 µM.
For `Fc1ccc(-c2ncn(C3CCNCC3)c2-c2ccnc(Oc3ccccc3)n2)cc1`, the inhibition turned out to be 4.72%.

As to `NS(=O)(=O)c1ccc(-c2ccc3c(NC(=O)C4CC4)n[nH]c3c2)cc1`, the inhibition turned out to be 6.65%.

For the compound `Cc1cc(-c2ccco2)cc(C)c1/C=C/c1cncc(-c2nn[nH]n2)c1`, the inhibition was found to be 1.02%.

In the case of `CCn1c(-c2nonc2N)nc2c(C#CC(C)(C)O)ncc(OCC3CCNCC3)c21`, the inhibition was 4.15%.

Regarding `NS(=O)(=O)c1ccc(N/C=C2\C(=O)Nc3ccc4ncsc4c32)cc1`, the inhibition is 3.99%.

With `COc1cc2c(cc1Nc1nc(Nc3ccsc3C(N)=O)c3cc[nH]c3n1)N(C(=O)CN(C)C)CCC2`, the inhibition was -0.45%.

In the case of `Nc1nonc1-c1nc2cnccc2n1C1CCCCC1`, the inhibition was -1.01%.

Turning to `CCn1c(-c2nonc2N)nc2c(C#CCN)ncc(OCCCN)c21`, the inhibition was 1.05%.

`COc1cccc(-n2ncc3c(N/N=C/c4ccncc4)ncnc32)c1`: the inhibition was found to be 6.11%.

For the compound `CCn1c(-c2nonc2N)nc2c(C#CC(C)(C)O)ncc(OC[C@@H]3CCCN3)c21`, the inhibition was -1.71%.

In the case of `COc1cccc(COc2cc(-n3cnc4ccccc43)sc2C(N)=O)c1`, the inhibition was -2.17%.

Take `COc1cc(C=NNc2ncnc3c2cnn3Cc2ccccc2)ccc1O`: the inhibition is -0.09%.

Regarding `CCn1c(-c2nonc2N)nc2c(C#CC(C)(C)O)nc(O[C@@H](CN)c3ccccc3)cc21`, the inhibition worked out at 1.59%.

Regarding `NC(=O)c1sc(-n2cnc3cc(C(F)(F)F)ccc32)cc1OCc1ccccc1Br`, the inhibition was 1.1%.

For another experiment the target is unchanged. The settings on record: at 1 µM.
With `Fc1ccc(-c2ncn(C3CCNCC3)c2-c2ccnc(Oc3ccccc3)n2)cc1`, the inhibition came to 30.9%.

For `NS(=O)(=O)c1ccc(-c2ccc3c(NC(=O)C4CC4)n[nH]c3c2)cc1`, the inhibition amounted to 2.79%.

Regarding `Cc1cc(-c2ccco2)cc(C)c1/C=C/c1cncc(-c2nn[nH]n2)c1`, the inhibition was -0.59%.

For the compound `CCn1c(-c2nonc2N)nc2c(C#CC(C)(C)O)ncc(OCC3CCNCC3)c21`, the inhibition was determined as 4.34%.

As for `NS(=O)(=O)c1ccc(N/C=C2\C(=O)Nc3ccc4ncsc4c32)cc1`, the inhibition stood at 14.7%.

Take `COc1cc2c(cc1Nc1nc(Nc3ccsc3C(N)=O)c3cc[nH]c3n1)N(C(=O)CN(C)C)CCC2`: the inhibition is 4.2%.

As for `Nc1nonc1-c1nc2cnccc2n1C1CCCCC1`, the inhibition was -0.02%.

With `CCn1c(-c2nonc2N)nc2c(C#CCN)ncc(OCCCN)c21`, the inhibition was -3.92%.

With `COc1cccc(-n2ncc3c(N/N=C/c4ccncc4)ncnc32)c1`, the inhibition was found to be 11.2%.

As to `CCn1c(-c2nonc2N)nc2c(C#CC(C)(C)O)ncc(OC[C@@H]3CCCN3)c21`, the inhibition was -2.58%.

Take `COc1cccc(COc2cc(-n3cnc4ccccc43)sc2C(N)=O)c1`: the inhibition was -2.7%.

Take `COc1cc(C=NNc2ncnc3c2cnn3Cc2ccccc2)ccc1O`: the inhibition was -4.3%.

Consider `CCn1c(-c2nonc2N)nc2c(C#CC(C)(C)O)nc(O[C@@H](CN)c3ccccc3)cc21`, for which the inhibition amounted to 4.15%.

Turning to `NC(=O)c1sc(-n2cnc3cc(C(F)(F)F)ccc32)cc1OCc1ccccc1Br`, the inhibition is -0.24%.

For the next experiment, the target named is Casein kinase I isoform gamma-1 (Homo sapiens) (UniProt Q9HCP0). The note with it: at 0.1 µM.
Casein kinase I isoform gamma-1 (Homo sapiens), sequence (Q9HCP0 whole entry, looked up, canonical isoform): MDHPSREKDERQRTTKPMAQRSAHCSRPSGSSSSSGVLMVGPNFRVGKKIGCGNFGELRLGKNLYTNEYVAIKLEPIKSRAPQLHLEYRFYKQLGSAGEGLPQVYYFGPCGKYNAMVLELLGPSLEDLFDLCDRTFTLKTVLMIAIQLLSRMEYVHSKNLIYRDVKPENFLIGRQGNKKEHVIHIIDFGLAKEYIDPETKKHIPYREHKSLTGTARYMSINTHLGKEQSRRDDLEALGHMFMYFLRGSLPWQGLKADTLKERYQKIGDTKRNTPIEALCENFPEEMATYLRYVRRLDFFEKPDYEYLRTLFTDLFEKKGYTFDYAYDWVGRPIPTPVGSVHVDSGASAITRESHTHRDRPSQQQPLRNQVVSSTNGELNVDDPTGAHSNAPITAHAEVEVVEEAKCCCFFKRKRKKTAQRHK
`Fc1ccc(-c2ncn(C3CCNCC3)c2-c2ccnc(Oc3ccccc3)n2)cc1`: the inhibition is -1.52%.

For `NS(=O)(=O)c1ccc(-c2ccc3c(NC(=O)C4CC4)n[nH]c3c2)cc1`, the inhibition is 1.56%.

With `Cc1cc(-c2ccco2)cc(C)c1/C=C/c1cncc(-c2nn[nH]n2)c1`, the inhibition came to 1.01%.

Consider `CCn1c(-c2nonc2N)nc2c(C#CC(C)(C)O)ncc(OCC3CCNCC3)c21`, for which the inhibition is -0.98%.

`NS(=O)(=O)c1ccc(N/C=C2\C(=O)Nc3ccc4ncsc4c32)cc1`: the inhibition is 4.38%.

For the compound `COc1cc2c(cc1Nc1nc(Nc3ccsc3C(N)=O)c3cc[nH]c3n1)N(C(=O)CN(C)C)CCC2`, the inhibition was -0.49%.

On to `Nc1nonc1-c1nc2cnccc2n1C1CCCCC1`, for which the inhibition was -2.65%.

As for `CCn1c(-c2nonc2N)nc2c(C#CCN)ncc(OCCCN)c21`, the inhibition is -2.42%.

`COc1cccc(-n2ncc3c(N/N=C/c4ccncc4)ncnc32)c1`: the inhibition was 3.65%.

Regarding `CCn1c(-c2nonc2N)nc2c(C#CC(C)(C)O)ncc(OC[C@@H]3CCCN3)c21`, the inhibition turned out to be 1.04%.

In the case of `COc1cccc(COc2cc(-n3cnc4ccccc43)sc2C(N)=O)c1`, the inhibition stood at 1.18%.

Consider `COc1cc(C=NNc2ncnc3c2cnn3Cc2ccccc2)ccc1O`, for which the inhibition is -3.34%.

Turning to `CCn1c(-c2nonc2N)nc2c(C#CC(C)(C)O)nc(O[C@@H](CN)c3ccccc3)cc21`, the inhibition is -0.58%.

Turning to `NC(=O)c1sc(-n2cnc3cc(C(F)(F)F)ccc32)cc1OCc1ccccc1Br`, the inhibition was 1.09%.

The target is the same in another experiment. The note with it: at 1 µM.
Turning to `Fc1ccc(-c2ncn(C3CCNCC3)c2-c2ccnc(Oc3ccccc3)n2)cc1`, the inhibition came to 4.5%.

Turning to `NS(=O)(=O)c1ccc(-c2ccc3c(NC(=O)C4CC4)n[nH]c3c2)cc1`, the inhibition worked out at 2.58%.

`Cc1cc(-c2ccco2)cc(C)c1/C=C/c1cncc(-c2nn[nH]n2)c1`: the inhibition came to 1.56%.

In the case of `CCn1c(-c2nonc2N)nc2c(C#CC(C)(C)O)ncc(OCC3CCNCC3)c21`, the inhibition was determined as 0.65%.

For `NS(=O)(=O)c1ccc(N/C=C2\C(=O)Nc3ccc4ncsc4c32)cc1`, the inhibition is 9.59%.

As for `COc1cc2c(cc1Nc1nc(Nc3ccsc3C(N)=O)c3cc[nH]c3n1)N(C(=O)CN(C)C)CCC2`, the inhibition was found to be 5.86%.

Take `Nc1nonc1-c1nc2cnccc2n1C1CCCCC1`: the inhibition was -0.45%.

Regarding `CCn1c(-c2nonc2N)nc2c(C#CCN)ncc(OCCCN)c21`, the inhibition was -2.61%.

Take `COc1cccc(-n2ncc3c(N/N=C/c4ccncc4)ncnc32)c1`: the inhibition was 7.48%.

With `CCn1c(-c2nonc2N)nc2c(C#CC(C)(C)O)ncc(OC[C@@H]3CCCN3)c21`, the inhibition amounted to 2.69%.

`COc1cccc(COc2cc(-n3cnc4ccccc43)sc2C(N)=O)c1`: the inhibition was determined as 2.68%.

Turning to `COc1cc(C=NNc2ncnc3c2cnn3Cc2ccccc2)ccc1O`, the inhibition is -3.33%.

In the case of `CCn1c(-c2nonc2N)nc2c(C#CC(C)(C)O)nc(O[C@@H](CN)c3ccccc3)cc21`, the inhibition is 7.01%.

For `NC(=O)c1sc(-n2cnc3cc(C(F)(F)F)ccc32)cc1OCc1ccccc1Br`, the inhibition is -0.28%.
